# Source: PubChem BioAssay AID1012 (Sanford-Burnham Center for Chemical Genomics, 2008)
# The campaign covered roughly 200,000 compounds. About 520 (0.26%) were called active. Only a selection was taken, and actives are over-represented in it overall. Unmarked numbers belong to inactive results.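 Rule for the calls: active = tissue-nonspecific alkaline phosphatase inhibition above about 50% at 20 µM in the single-dose screen (limit read from the data); inactive = the rest.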
# Molecular target: Alkaline phosphatase, tissue-nonspecific isozyme (Homo sapiens) (UniProt P05186)
# Sequence (P05186 whole entry, looked up): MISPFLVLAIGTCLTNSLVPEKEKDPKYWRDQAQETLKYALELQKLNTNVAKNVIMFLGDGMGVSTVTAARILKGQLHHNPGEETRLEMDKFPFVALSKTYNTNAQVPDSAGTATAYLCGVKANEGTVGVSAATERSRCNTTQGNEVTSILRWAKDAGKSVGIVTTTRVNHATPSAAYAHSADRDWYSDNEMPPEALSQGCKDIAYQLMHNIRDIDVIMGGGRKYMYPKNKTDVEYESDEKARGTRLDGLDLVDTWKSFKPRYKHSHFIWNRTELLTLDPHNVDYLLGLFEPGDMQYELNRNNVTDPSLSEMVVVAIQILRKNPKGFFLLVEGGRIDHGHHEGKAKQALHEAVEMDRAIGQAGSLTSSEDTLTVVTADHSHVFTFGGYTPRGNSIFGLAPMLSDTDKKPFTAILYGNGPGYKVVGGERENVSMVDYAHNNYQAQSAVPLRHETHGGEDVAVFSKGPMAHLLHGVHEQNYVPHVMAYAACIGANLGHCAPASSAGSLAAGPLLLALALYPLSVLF
# Assay: human TNAP enzyme inhibitors, primary screen, biochemical, luminescent, no phosphate acceptor, uHTS (AID 1012);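 note: 0% = DMSO negative control and 100% = EDTA positive control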
# Settings: purified TNAP, CDP-star luminescence, 30 min; at 20 µM; stronger effect = higher value
row,SMILES,inhibition
1,O=C(NCC(c1cccnc1)N1CCN(c2ccccc2)CC1)Oc1ccccc1 (stereo not given),-8.6%
2,CCC(=NCc1ccco1)c1c(O)n(Cc2ccccc2)c(=O)[nH]c1=O,-5.5%
3,O=C(OCCN1CCOCC1)C1(c2ccccc2)CCCC1,-3%
4,CN(C)CCCN=Cc1c(O)n(Cc2ccco2)c(=O)[nH]c1=O,-20.3%
5,O=C(N/N=C/c1c(O)n(Cc2ccccc2)c(=O)[nH]c1=O)c1ccccc1,94.3% (active)
